Test [1] is described as follows: BSK_BT_PBMCCytotoxicity: PBMC Cytotoxicity Assessment in the BioMAP Diversity Plus: BT Assay (AID 2284225).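 Further: PBMC viability measured by Alamar Blue dye reduction fluorescence.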 Particulars: primary human B cells with PBMC. In outline: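 PBMC (75,000/well) pretreated with compound 1 h, then activated with SEB and TSST-1 (20 ng/mL each final), incubated 90 h; Alamar Blue added 6 h, fluorescence read at 546/580 nm. Fitted relative to DMSO.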

Read-out in test [2]: Secreted IgG (sIgG), gene 3500
As to the kind of experiment: BSK_BT_sIgG: BioMAP Diversity Plus: BT Assay for Secreted IgG (sIgG) Biomarker Activity (AID 2284226). The conditions noted are these: primary human B cells with PBMC. In a few lines:
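Human B cell plus PBMC co-culture; secreted IgG measured by ELISA 24 h after chemical dosing. Response fitted in positive direction relative to DMSO baseline.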

The nature of test [3]: BSK_BT_Bcell_Proliferation: Viability Assessment in the BioMAP Diversity Plus: BT Assay for B cell Proliferation (AID 2284227). Particulars: primary human B cells with PBMC. In outline: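 Human B cell/PBMC co-culture; test chemical added; 72 h; TCA fix (10%), 0.1% SRB stain, A560 for total protein as a proliferation read-out; positive-direction fit vs DMSO baseline.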
Read-out in test [4]: Interleukin 6 (IL6), IL6 (gene 3569)
As to the kind of experiment: BSK_BT_xIL6: BioMAP Diversity Plus: BT Assay for Interleukin 6 (IL6) Biomarker Activity (AID 2284228). Particulars: primary human B cells with PBMC. In a few lines: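 B cells and peripheral blood mononuclear cells (human primary co-culture) were dosed with chemical, and after 24 h IL-6 released into the medium was measured by Luminex xMAP. Responses were analysed as gain of signal over DMSO control.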

Read-out in test [5]: Interleukin 17A (IL17A), IL17A (gene 3605)
As to the kind of experiment: BSK_BT_xIL17A: BioMAP Diversity Plus: BT Assay for Interleukin 17A (IL17A) Biomarker Activity (AID 2284229). The conditions noted are these: primary human B cells with PBMC. In a few lines: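 Secreted IL-17A was the measured endpoint, read by Luminex xMAP multiplex in supernatants of a human B cell/PBMC co-culture harvested 24 h after chemical dosing. Signal increase relative to DMSO defined activity.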

Read-out in test [6]: Tumor necrosis factor (Homo sapiens) (UniProt P01375)
The test can be described thus: BSK_BT_xTNFa: BioMAP Diversity Plus: BT Assay for Tumor necrosis factor alpha (TNF-alpha) Biomarker Activity (AID 2284230). The conditions noted are these: primary human B cells with PBMC. In outline:
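Read-out: Luminex xMAP quantitation of secreted TNF-alpha from a B cell/PBMC co-culture 24 h after compound addition. Signal analysed relative to DMSO vehicle, positive fitting direction.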

Read-out in test [7]: Vascular cell adhesion molecule 1 (VCAM1), VCAM1 (gene 7412)
As to the kind of experiment: BSK_MyoF_VCAM1: BioMAP Diversity Plus: MyoF Assay for Vascular cell adhesion molecule 1 (VCAM1) Biomarker Activity (AID 2284231). The conditions noted are these: primary human lung fibroblasts. In outline: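 ELISA read-out of VCAM-1 on human lung fibroblasts 24 h after chemical treatment, with positive-direction curve fitting relative to DMSO controls. Parallel cultures were stained with sulforhodamine B for total protein to flag overt cytotoxicity.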

Read-out in test [8]: Collagen I, COL1A1 (gene 1277)
The test can be described thus: BSK_MyoF_CollagenI: BioMAP Diversity Plus: MyoF Assay for Collagen I Biomarker Activity (AID 2284238). The conditions noted are these: primary human lung fibroblasts. In outline:
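Lung fibroblasts (human primary) dosed, 24 h; Collagen I by ELISA; positive-direction fit vs DMSO control. Parallel SRB total-protein staining (0.1% SRB, 10% TCA fixation, 560 nm) flags overt cytotoxicity.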

Read-out in test [9]: Collagen III, COL3A1 (gene 1281)
The test can be described thus: BSK_MyoF_CollagenIII: BioMAP Diversity Plus: MyoF Assay for Collagen III Biomarker Activity (AID 2284239). Particulars: primary human lung fibroblasts. In outline: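 ELISA read-out of collagen III from human lung fibroblasts after 24 h of chemical treatment. The DMSO control served as negative control and baseline, with values fitted in the positive direction.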

Test [10] can be described thus: CCTE_Mundy_HCI_hNP1_Casp3_7: CCTE's Caspase-Glo 3/7 Assay in human neuroprogenitor cells for Apoptosis, Mundy Lab (AID 2284240). In outline: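 Luminescent caspase-3/7 readout, 26.5 h post-dose, in human neural progenitor cells from WA09 embryonic stem cells. Cells grew 40–44 h at 37 °C, 5% CO2 before chemical addition. Activity analysed as signal increase over DMSO baseline.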

Test [11] in a line: CCTE_Mundy_HCI_Cortical_Synap_Neur_Matur_NeuriteCount: CCTE's Synaptogenesis and Neurite Maturation Assay in rat cortical cells for Neurite Count, Mundy Lab (AID 2284222).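 On outcome: exposure from day 7 to day 12 in vitro with readout at day 12.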 In a few lines:
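Rat cortical neurons, 96-well; AraC DIV 5; chemical + media change DIV 7; end DIV 12. Fix PFA/Hoechst, anti-MAP2 + anti-synaptophysin IF. HCI neurite count vs DMSO baseline.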

Test [12] in a line: CCTE_Mundy_HCI_Cortical_Synap_Neur_Matur_CellBodySpotCount: CCTE's Synaptogenesis and Neurite Maturation Assay in rat cortical cells for Cell Body Spot Count, Mundy Lab (AID 2284223). In outline:
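Rat cortical neurons; AraC @ DIV 5; dose + media change DIV 7; fix DIV 12; anti-MAP2/anti-synaptophysin IF, Hoechst; HCI count of soma synaptophysin puncta/neuron; DMSO = negative control.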

Test [13] can be described thus: CCTE_Mundy_HCI_Cortical_NOG_NeuronCount: CCTE's Neurite Outgrowth Assay in rat cortical cells for Neuron Count, Mundy Lab (AID 2284236; active means hit-call score of the fitted dose curve at least 0.9, where 1 is the maximum;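 further: neurons counted by imaging betaIII-tubulin and Hoechst stained cortical cells; cells exposed to compound for about 48 hours before fixation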). In a few lines: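 Read-out: neuron number by high-content imaging of betaIII-tubulin (Alexa Fluor-488) and Hoechst-labelled rat primary cortical cells.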
Test [14] can be described thus: CCTE_Mundy_HCI_Cortical_NOG_BPCount: CCTE's Neurite Outgrowth Assay in rat cortical cells for Branch Point Count, Mundy Lab (AID 2284237).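 On AC50: branch points counted about two days after chemical exposure.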 In outline:
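Measured 50.33 h after dosing, this morphology endpoint uses rat primary cortical cultures labelled for betaIII-tubulin. Branch points are quantified by high-content imaging, with DMSO as negative control and baseline.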

Test [15] can be described thus: CCTE_Mundy_HCI_Cortical_Synap_Neur_Matur_NeuronCount: CCTE's Synaptogenesis and Neurite Maturation Assay in rat cortical cells for Neuron Count, Mundy Lab (AID 2284242; active means hit-call score of the fitted dose curve at least 0.9, where 1 is the maximum;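 further: hits reduce neuron count versus DMSO baseline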). In a few lines:
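Rat primary cortical cells, AraC added at DIV 5, dosed with media change from DIV 7 to DIV 12. Fixed, Hoechst-stained and immunolabelled for MAP2 and synaptophysin; neuron number counted by high-content imaging, loss fitted versus DMSO.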

Test [16] can be described thus: CCTE_Mundy_HCI_hNP1_CellTiter: CCTE's Cell Titer-Glo 2 Assay in human neuroprogenitor cells for Viability, Mundy Lab (AID 2284241; active means hit-call score of the fitted dose curve at least 0.9, where 1 is the maximum). In a few lines: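 Viability read as luminescent ATP content (CellTiter-Glo, 30 min room temperature) twenty-four hours after dosing, relative to DMSO. Cells: WA09-derived hNP1 neuroprogenitors on poly-L-ornithine/laminin, plated 40 to 44 hours before chemical.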

Test [17] is described as follows: CCTE_Mundy_HCI_hNP1_Pro_ResponderAvgInten: CCTE's Proliferation Assay in human neuroprogenitor cells, Mundy Lab (AID 2284224; active means hit-call score of the fitted dose curve at least 0.9, where 1 is the maximum). In outline:
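Proliferation read as average intensity of BrdU-positive cells, imaged at 26.25 h post-dosing: chemical exposure started after 40–44 h culture, BrdU during final 4 h, paraformaldehyde fixation. Positive-direction fit relative to DMSO.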

Test [18] is described as follows: UKN2_HCS_IMR90_cell_viability: Viability Assessment in the University of Konstanz (UKN) Leist Lab Neural Crest Cell Migration Assay in human induced IMR90 Pluripotent Stem Cells (UKN2) (AID 2284233).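 Further: viability of neural crest cells differentiated from IMR90 iPSC measured by calcein-AM fluorescence imaging; cells exposed to compound for 24 h after a 24 h migration phase.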 In a few lines:
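Neural crest cells derived from IMR90 iPSC migrate into a stopper-free zone for 24 h in EGF/FGF medium, then are exposed to compound for 24 h. Viability assessed by calcein-AM and Hoechst staining with high-content imaging, fitted bidirectionally versus DMSO.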

Several values for one entry are separate records, joined by “and”; a condition that tells them apart may be missing. Equal entries are not always repeated. Results filed as inconclusive are left out. The source holds several records for some structures; these can differ, active in one and inactive in another. Activity calls are given as the source filed them. How the source made its calls, unless noted: active means hit-call score of the fitted dose curve at least 0.9, where 1 is the maximum; inactive means score below 0.9.

Sequence of Tumor necrosis factor (Homo sapiens) (P01375 whole entry, looked up): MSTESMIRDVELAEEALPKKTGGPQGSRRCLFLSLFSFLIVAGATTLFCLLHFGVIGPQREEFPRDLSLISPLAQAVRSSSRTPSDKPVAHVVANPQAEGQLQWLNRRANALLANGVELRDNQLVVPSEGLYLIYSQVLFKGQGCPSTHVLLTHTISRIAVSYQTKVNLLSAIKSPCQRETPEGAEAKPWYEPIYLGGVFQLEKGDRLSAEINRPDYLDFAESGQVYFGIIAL

For orientation: AC50 means the concentration at which the activity in the assay is half-maximal. On to `OCC(F)(F)OC(F)(F)C(F)(F)OC(F)(F)C(F)(F)OC(F)(F)F`, for which the AC50 is 30.7 µM (active) and 43.3 µM (active) in test [1]; 50.4 µM (active) and 44.2 µM (active) in test [2]; 22.6 µM (active) and 52.7 µM (active) in test [3]; 46.6 µM (active) and 45.2 µM (active) in test [4]; 49.2 µM (active) in test [5]; 50.4 µM (active) and 30 µM (active) in test [6]. The AC50 is 54.7 µM (active) and 40.5 µM (active) in test [7]; 39.9 µM (active) and 22.1 µM (active) in [8]; 19.7 µM (active) and 23.9 µM (active) in [9]. Moreover, the result in [5] and in test [10] was inactive.

Regarding `CC(C)(C)c1ccccc1OP(=O)(Oc1ccccc1)Oc1ccccc1`, the compound was called inactive in [11], in [12] and in [1]. In addition, the AC50 is 13.5 µM (active) in [2]; 28.6 µM (active) in test [3]; 29.2 µM (active) in test [4]; 24 µM (active) in test [5]; 36.7 µM (active) in [6]; 33.7 µM (active) in test [7]. Besides, the AC50 was 26.2 µM (active) in test [13]; 17.5 µM (active) in test [14]; 28.3 µM (active) in test [8]; 25.2 µM (active) in test [9]; 3.09 µM (active) in test [15].

For `O=S1(=O)OCC2C(CO1)C1(Cl)C(Cl)=C(Cl)C2(Cl)C1(Cl)Cl` (stereo not given), the concentration at half-maximal activity (AC50) in test [1] was 32.9 µM (active); in test [2], 1.55 µM (active); in test [3] it was 25.9 µM (active); in test [4], 33 µM (active); in test [5] it was 16.1 µM (active); in test [6], 31 µM (active). For the same compound, the outcome in [7], in test [8] and in test [9] was inactive.

Take `O=C(O)C(F)(F)C(F)(F)C(=O)O`: the result in test [1], in test [2], in [3], in test [4], in test [5] and in [6] was inactive. Besides, the result in [7], in [8] and in test [9] was inactive. Moreover, the AC50 in test [6] was 0.222 µM (active).

With `COP(N)(=S)OC`, the result in test [1], in test [2], in [3], in test [4], in [5] and in [6] was inactive. The result in test [7], in test [8] and in [9] was inactive.

As for `CC(O)C(F)(F)C(F)(F)F` (stereo not given), the outcome in test [1], in [2], in test [3], in test [4], in test [5] and in test [6] was inactive. For the same compound, the result in [7], in test [8] and in test [9] was inactive.

Consider `O=C(O)C(F)(F)OC(F)(F)C(F)(F)OC(F)(F)F`, for which the outcome in test [1], in [2], in test [3], in test [4], in test [5] and in test [6] was inactive. In addition, the result in test [7], in test [8], in test [9], in [10] and in test [16] was inactive. The AC50 in [3] is 12.6 µM (active).

With `OCC(F)(F)OC(F)(F)C(F)(F)OC(F)(F)C(F)(F)OC(F)(F)CO`, the outcome in test [1], in test [3], in test [4], in [5], in [6] and in [7] was inactive. Moreover, the outcome in [8] and in [9] was inactive. The AC50 in [2] is 30 µM (active); in test [4], 38.4 µM (active); in test [7], 41.2 µM (active).

For the compound `CCOP(=S)(OCC)SCSCC`, the figures for the half-maximal activity concentration (AC50) in test [11], in test [12] and in test [15] were 81.1 µM (active), 77.6 µM (active) and 78.4 µM (active), respectively. Also, the compound was called inactive in test [11], in test [12], in test [17], in test [18], in test [13] and in test [14]. In addition, the outcome in [10] and in [16] was inactive.

Take `CCCCOCCOP(=O)(OCCOCCCC)OCCOCCCC`: the outcome in test [1], in test [2], in test [3], in test [4], in test [5] and in [7] was inactive. The outcome in test [8] and in [9] was inactive. The AC50 in test [6] was 0.015 µM (active).

The values are drawn from PubChem BioAssay (EPA / NIEHS).
